In ChEMBL document CHEMBL1157539, “Thousands of chemical starting points for antimalarial lead identification” (Nature, 2010):

Legend:
Type in all cases: functional
Plasmodium falciparum [1] = assay: GSK_TCMDC: Inhibition of Plasmodium falciparum 3D7 in whole red blood cells, using parasite LDH activity as an index of growth. Test compounds present at 2uM
Plasmodium falciparum [2] = assay: GSK_TCMDC: Inhibition of Plasmodium falciparum Dd2 in whole red blood cells, using parasite LDH activity as an index of growth. Test compounds present at 2uM
HepG2 = assay: GSK_TCMDC: Percent inhibition of human HepG2 cell line. Test compounds present at 10uM.

SMILES | Inhibition (Plasmodium falciparum [1]) | Inhibition (Plasmodium falciparum [2]) | Inhibition (HepG2)
CC(C)N1CCN(C(CN2CCN(CCCOc3ccc(-c4ccccc4)cc3)CC2)c2ccc(F)cc2)CC1.Cl (configuration not stated) | 100% | 100% | 100%
O=C(Nc1ccc(C(F)(F)F)cc1)Nc1ccccc1N1CCNCC1.O=C(O)C(F)(F)F | 94% | 69% | 39%
CCOc1ccc2[nH]c(C)cc(=NN=Cc3ccccc3)c2c1 | 96% | 8% | 5%
CCN(CCCN1CCCCC1)c1cc(C)nc(Nc2ccc(Br)cc2F)n1.O=C(O)C(F)(F)F | 95% | 24% | 32%
COc1cccc(-c2cccc(NC(=O)C3CCN(Cc4ccc(O)cc4)CC3)c2)c1 | 97% | 97% | 9%
c1ccc2cc3c(NCCN4CCOCC4)ccnc3cc2c1 | 99% | 98% | 0%
Cc1ccc(CN(Cc2ccc(C(=O)N(C)C)cc2)Cc2ccc3c(c2)OCCO3)cc1C | 91% | 87% | 10%
CCc1cn(CCCOC)c2ccc(C(=O)N[C@@H](Cc3ccccc3)[C@H](O)CNCc3cccc(C(F)(F)F)c3)cc12 | 93% | 78% | 8%
Cc1ccc2[nH]c(/C=C/c3cccc4cc[nH]c34)nc2c1 | 100% | 92% | 9%
Cn1nc(-c2cccc(CNCCc3cccs3)c2)c2cnc(NC3CCCC3)nc21 | 97% | 0% | 8%
CC(C)CNCc1ccc(OCc2cccc(COc3ccc(CNCC(C)C)cc3I)c2)c(I)c1.Cl | 98% | 84% | 23%
COc1ccc(-c2cc(C(=O)N[C@@H](Cc3ccccc3)C(=O)NCCN3CCCCC3)ccc2O)cc1 | 96% | 0% | 0%
c1ccc(Oc2ccc(Nc3ccnc(Nc4cccc(CNCCCN5CCOCC5)c4)n3)cc2)cc1 | 100% | 50% | 0%
O=C(/C=C/c1ccc(Cl)c(Cl)c1)NCCCCCN1CCCC(C(=O)Nc2ccc(Cl)c(Cl)c2)C1 (configuration not stated) | 100% | 11% | 53%
CCOCCCn1c(=N)c(C(=O)NCc2ccc(F)cc2)cc2c(=O)n3cccc(C)c3nc21 | 100% | 40% | 21%
CS(=O)(=O)NCCCNCc1cccc(-c2ccc(-c3nc4cc(C(F)(F)F)ccc4[nH]3)cc2)c1.O=C(O)C(F)(F)F | 100% | 85% | 17%
Cc1cccc2nc(-c3cccc(-c4cccc(NC(=O)NC5CC5c5ccccc5)c4)c3)[nH]c12 (configuration not stated) | 98% | 28% | 0%
CCNC(=O)N1CCc2ccc(Oc3nc(NCc4ccccc4OC)ncc3C)cc2CC1.O=C(O)C(F)(F)F | 83% | 76% | 0%
Cc1c2c(nn1-c1ccccc1)C(c1ccccc1)N(c1ccccc1)C2=O (configuration not stated) | 92% | 96% | 42%
CCCCCCN1CCC(CNCc2cccc(Cl)c2)CC1.O=C(O)C(F)(F)F | 85% | 13% | 8%
CCC(=Cc1cccc([N+](=O)[O-])c1)C(=O)NCC1CCN(c2nc3cc(OC)c(OC)cc3c(=N)[nH]2)CC1.Cl | 100% | 62% | 25%
C[C@@H](Oc1cc(-n2cnc3cc(SCCN4CCN(C)CC4)ccc32)sc1C(N)=O)c1ccccc1Cl | 90% | 65% | 46%
Cc1cc(N2CCN(CC3CCN(C)CC3)CC2)nc(Nc2ccc(Br)cc2)n1 | 100% | 100% | 31%
CC(CN1CCN(C)CC1)C(=O)Nc1ccc(-c2ccc(-c3nc4cc(F)ccc4[nH]3)cc2)cc1 (configuration not stated) | 100% | 87% | 19%
CCCc1cc(NC2CCN(C)CC2)nc(Nc2cccc(OC)c2)n1 | 100% | 28% | 31%
CCCC1CCNC(C(O)c2ccnc3ccc(OC)cc23)C1.Cl (configuration not stated) | 98% | 78% | 0%
c1ccc(-c2ccc(-c3nc4ccccc4[nH]3)cc2)cc1 | 93% | 83% | 10%
O=C1c2ccccc2-n2c1nc1ccccc1c2=O [TRYPTANTHRIN] | 93% | 80% | 9%
CN(C)CCOc1cc(NC(=O)Nc2ccc(-c3ccncc3)c(Cl)c2)ccc1I | 100% | 100% | 43%
